Hit rate of the full screen: of about 13,000 compounds, about 3,200 (25%) showed an effect of 50% or more. The list shows a part of the results.
These molecules were tested on P. falciparum stage V gametocytes. Conditions: 48 h, 5 µM; inhibitor.
Parameters: BacTiter-Glo ATP luminescence viability of purified stage V gametocytes in 384-well plates, per cent inhibition versus DMSO

Q: With Cc1noc(C)c1S(=O)(=O)N(C)Cc1ccc(-c2ccc(Cl)cc2)o1 [TCMDC-125303] as the molecule, how does the “% Inhibition” value read?
A: -57.93%

Q: Which “% Inhibition” value does the source give for CS(=O)(=O)c1ccccc1CNC(=O)c1ccc(-c2ccc(-c3nc4cc(C(F)(F)F)ccc4[nH]3)s2)cc1 [TCMDC-132507] here?
A: 9.09%

Q: How did the “% Inhibition” value turn out when CC(C)CNCc1ccc(-c2cccc(CN(C(=O)NCCc3ccccc3)C3CCN(Cc4ccccc4)CC3)c2)cc1 [TCMDC-140615] was run?
A: 77.17%

Q: For c1ccc(CN2CCC(NCc3ccccc3-c3cccc(CNCc4ccc5c(c4)OCO5)c3)CC2)cc1 [TCMDC-140474], which “% Inhibition” value is on record?
A: 47.21%

Q: How did the “% Inhibition” value turn out when O=C(NC1CCN(Cc2ccccc2)CC1)c1cccc(-c2cc3cc(Cl)c(Cl)cc3[nH]2)c1 [TCMDC-141290] was run?
A: -1.614%

Q: How did the “% Inhibition” value turn out when N#Cc1ccc2c(c1)CN(CCC1CCC(NC(=O)c3cc4cnccc4[nH]3)CC1)CC2 (stereo not shown) [TCMDC-139174] was run?
A: -27.42%

Q: For O=C(Nc1cccc(Cl)c1Cl)Nc1ccnc2ccccc12 [TCMDC-139462], which “% Inhibition” value is on record?
A: 3.661%

Q: How did the “% Inhibition” value turn out when COc1cc(NC(=O)c2sc(-c3ccc(Cl)cc3)cc2NC(=O)c2cccc(N(C)C)c2)ccc1OCCN1CCCC1 [TCMDC-135403] was run?
A: 72.06%

Q: With O=C(Nc1ccccc1)c1cnc[nH]1 [TCMDC-123941] as the molecule, how does the “% Inhibition” value read?
A: -10.44%

Q: For O=C(Nc1cccc(-c2cc(-c3c(Cl)cccc3Cl)no2)c1)c1cnc2ccccc2c1 [TCMDC-136759], which “% Inhibition” value is on record?
A: 13.25%

Q: c1ccc2c(c1)CN(Cc1cc3ccccc3[nH]1)CC1(CCN(Cc3c[nH]c4cnccc34)CC1)O2 [TCMDC-133376] was tested. Which “% Inhibition” value did it give?
A: 66.92%

Q: How did the “% Inhibition” value turn out when Cc1cccc(NC(=S)NC2CCN(CCCCCNC(=O)/C=C/c3ccc(Cl)c(Cl)c3)CC2)c1 [TCMDC-139390] was run?
A: -46.46%

Q: Which “% Inhibition” value does the source give for CCC(CC)(CCC#N)CN(C[C@@H](O)[C@H](Cc1ccccc1)NC(=O)OC(C)(C)C)S(=O)(=O)c1ccc(OC)cc1 [TCMDC-138270] here?
A: 4.425%

Q: How did the “% Inhibition” value turn out when CCC(O)(C#Cc1c(C)nc(N)nc1N)CC [TCMDC-137329] was run?
A: 41.32%

Q: Which “% Inhibition” value does the source give for Cc1cccc(-n2c(Nc3ccc(C)c(Cl)c3)nc3ccc(S(=O)(=O)NC(C)C(C)C)cc32)c1 (stereo not shown) [TCMDC-136234] here?
A: -15.02%

Q: Which “% Inhibition” value does the source give for O=C(/C=C/c1ccc(Cl)c(Cl)c1)NCCCCCCN1CCN(C(=O)Nc2cccc(Cl)c2)CC1 [TCMDC-135831] here?
A: -35.92%

Q: O=C(Cc1cccc(OCCCN(Cc2cccc(C(F)(F)F)c2Cl)CC(c2ccccc2)c2ccccc2)c1)NCc1ccco1 [TCMDC-141563] was tested. Which “% Inhibition” value did it give?
A: 90.42%

Q: Which “% Inhibition” value does the source give for O=C(Nc1cccc(CN2CCCN(Cc3ccsc3)CC2)c1)c1ccc(-c2ccccc2)cc1 [TCMDC-141840] here?
A: 82.52%

Q: With CC(C)(C)N1CCC(N(Cc2ccc(-c3ccc(C(F)(F)F)cc3)cc2)C(=O)Cn2c(CCc3cccc(F)c3F)nc(=O)c3cccnc32)CC1 [TCMDC-136050] as the molecule, how does the “% Inhibition” value read?
A: 107.4%

Q: COc1ccc(NC(=O)/C=C/c2ccc(Oc3ccccc3Cl)c([N+](=O)[O-])c2)cc1OCCN(C(C)C)C(C)C [TCMDC-140388] was tested. Which “% Inhibition” value did it give?
A: -71.01%

Q: How did the “% Inhibition” value turn out when CN1CCCN(Cc2cccc(-c3ccc(NC(=O)c4cccc(C#N)c4)cc3)c2)CC1 [TCMDC-132673] was run?
A: 15.02%

Q: With CN1CCCC(CN2CCN(Cc3cccc(-c4cccc(-c5nc6ccccc6[nH]5)c4)c3)CC2)C1 (stereo not shown) [TCMDC-133912] as the molecule, how does the “% Inhibition” value read?
A: 100.3%

Q: Cc1cc(N(C)C)nc(Nc2ccc(NS(=O)(=O)c3ccccc3)cc2)n1 [TCMDC-124952] was tested. Which “% Inhibition” value did it give?
A: 7.952%

Q: Which “% Inhibition” value does the source give for Cc1ccc(NC(=O)NC2CCN(CCCCCNC(=O)/C=C/c3ccc(Cl)c(Cl)c3)CC2)cc1 [TCMDC-135703] here?
A: -0.844%

Q: With CC1(C)CCC(C)(C)c2c1ccc(C1CCN(CCCCNC(=O)c3ccc(-c4ccc(Cl)cc4)cc3)CC1)c2O [TCMDC-135483] as the molecule, how does the “% Inhibition” value read?
A: 86.31%

Q: Which “% Inhibition” value does the source give for O=C(NCC1CC1)C1CCN(C(c2ccccc2)c2cc(F)cc(F)c2)CC1 (stereo not shown) [TCMDC-135513] here?
A: 62.39%

Q: Which “% Inhibition” value does the source give for CCCCNC(=O)[C@H](CC1CCCCC1)NC(=O)c1ccc(O)c(-c2ccc(Cl)c(Cl)c2)c1 [TCMDC-140841] here?
A: 30.41%

Q: NC1CCN(Cc2cccc(-c3csc(-c4nc5ccccc5[nH]4)c3)c2)C1 (stereo not drawn) [TCMDC-133876] was tested. Which “% Inhibition” value did it give?
A: 10.66%

Q: For CC(C)C[C@@H](/C=N/NC(N)=O)NC(=O)[C@H](CC(C)C)NC(=O)[C@H](CC(C)C)NC(=O)OCc1ccccc1 [TCMDC-139049], which “% Inhibition” value is on record?
A: -49.58%

Q: With O=C(/C=C/c1ccc(Cl)c(Cl)c1)NC1CCN(Cc2ccc(O)cc2)C1 (stereo not shown) [TCMDC-141739] as the molecule, how does the “% Inhibition” value read?
A: 26.39%

Q: How did the “% Inhibition” value turn out when COc1ccc(Nc2ccnc3cc(Cl)ccc23)cc1OC [TCMDC-124814] was run?
A: -70.18%

Q: Which “% Inhibition” value does the source give for CC(C)Cc1ccc(N2CCN(CCCCNC(=O)c3ccc(NC(=O)c4ccc(Cl)c(Cl)c4)cc3)CC2)cc1 [TCMDC-138251] here?
A: -11.88%

Q: For CC(C)CNCc1ccc(-c2cccc(CN(C(=O)Nc3ccccc3)C3CCN(Cc4ccccc4)CC3)c2)cc1 [TCMDC-140585], which “% Inhibition” value is on record?
A: 74.29%

Q: For COc1ccc2nccc(N3CCC(CCNCc4ccc5c(n4)NC(=O)CO5)CC3)c2c1.Cl [TCMDC-141904], which “% Inhibition” value is on record?
A: -28.1%

Q: For CN1C2CCC1c1cc(NC(=O)c3cc(-c4ccc(Cl)cc4)cs3)ccc12 (stereo not shown) [TCMDC-134192], which “% Inhibition” value is on record?
A: -60.68%

Q: CC(=O)N(Cc1ccccc1-c1ccc(CNCCc2ccccc2)cc1)C1CCN(Cc2ccccc2)CC1 [TCMDC-140525] was tested. Which “% Inhibition” value did it give?
A: 102.9%

Q: Which “% Inhibition” value does the source give for COc1ccc2nccc([C@@H](O)CN3CCC(NC(=O)/C=C/c4cc(F)cc(NC(C)=O)c4)CC3)c2c1 [TCMDC-141030] here?
A: -4.964%

Q: With O=C(/C=C/c1ccc(F)cc1)NC1CCC(CCN2CCc3ccccc3CC2)CC1 (stereo not drawn) [TCMDC-139451] as the molecule, how does the “% Inhibition” value read?
A: -36.35%

Q: With Clc1ncccc1-c1nc(NCCC(c2ccccc2)c2ccccc2)no1 [TCMDC-134181] as the molecule, how does the “% Inhibition” value read?
A: 13.92%

Q: For FC(F)(F)c1ccc2nc(-c3cccc(-c4cccc(CNCCc5ccncc5)c4)c3)[nH]c2c1 [TCMDC-132847], which “% Inhibition” value is on record?
A: 78.26%

Q: How did the “% Inhibition” value turn out when Cc1ccc(-c2cc(C(=O)Nc3ccc(S(=O)(=O)N4CCCC(C)C4)cc3)[nH]n2)c(O)c1 (stereo not shown) [TCMDC-125183] was run?
A: -50.15%

Q: For Cc1cc(N(CCCN(C)C)Cc2cc(F)cc(F)c2)nc(Nc2ccc(Cl)cc2)n1 [TCMDC-132203], which “% Inhibition” value is on record?
A: -7.276%

Q: COc1c(CNCCCCCCNCc2c(OC)c(OC)c3ccccc3c2OC)c(OC)c2ccccc2c1OC [TCMDC-137837] was tested. Which “% Inhibition” value did it give?
A: 111.1%

— PMC4552634, “A New Set of Chemical Starting Points with Plasmodium falciparum Transmission-Blocking Potential for Antimalarial Drug Discovery” (PLoS ONE, 2015)
